Sampled rows, rich in hits. Any-hit rate of the full collection: about 3.8%.
FAS TE block: FAS thioesterase domain inhibitors, primary screen, biochemical, fluorescence intensity, uHTS. Fatty acid synthase (Homo sapiens), P49327. recombinant FAS-TE, OMFH fluorogenic substrate, fluorescence endpoint. inhibition, % at 15 µM. 360,000 tested, 0.67% active;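 active means compounds whose normalised, plate-corrected inhibition of enzyme fluorescence in the single-dose primary screen is 50% or more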;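 further: 0% = DMSO with enzyme and 100% = substrate without enzyme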
MPTP inh: mitochondrial permeability transition pore inhibitors, primary screen, biochemical, isolated mouse mitochondria, absorbance; Ca2+ swelling absorbance, 30 min; inhibition, % at 10 µM; 360,000 tested, 1.4% active; AID 602449, 2012;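 active means inhibition of 50% or more, scaled per plate between neutral and stimulator controls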;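 further: 0% = DMSO wells given calcium and 100% = 1 mM EGTA wells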
SUMO Mot1 rescue: yeast Mot1-301 growth rescue at high temperature, primary screen, SUMOylation pathway inhibitor project, S. cerevisiae, ATP luminescence, 38.5C; S. cerevisiae Mot1-301 growth rescue; percent above DMSO median, 100 means doubled; growth rescue, % at 18.8 µM; 320,000 tested, 1% active;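 active means every valid replicate shows activation above 250% relative to neutral control wells; inactive means the rest, any valid replicate at or below 250%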;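 further: OY570 slx delta 5 strain wells were the positive control but not used for scaling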
aDG glyco up: activators of alpha-DG glycosylation, primary screen, uHTS, Pro5-aDG cells, AlphaScreen | alpha-DG glycosylation AlphaScreen (IIH6); 0% Pro5, 100% B10-LARGE cell signal | activation, % at 10 µM | 360,000 tested, 0.22% active;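 active means activation of at least 8% versus controls, or a plate z-score of at least 8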;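 further: Pro5 are CHO cells carrying HIG-tagged alpha-DG that lacks glycosylation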
CR mimetic SO: reduction of superoxide in aged yeast, primary screen, HTS; superoxide response (% of plate mean), % at 10 µM; 330,000 tested, 0.18% active; S. cerevisiae aged cells, superoxide DHE fluorescence; active compounds read low;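 active means superoxide response under a set limit, about three screen SD below normal, cut at about 65% in these data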;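 further: yeast aged for seven days with compound at 30 °C before DHE staining; 100% = average MFI of all compound-treated wells on the plate with controls excluded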
Cardio protect: cardioprotection against H2O2-induced cell death, primary screen, uHTS, H9c2 cells, ATPLite luminescence; protection from H2O2 cell death, % at 20 µM; H9c2 cardiomyocytes, H2O2 injury protection, 2 h; 360,000 tested, 0.63% active;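 active means compounds giving at least 50% protection of heart cells from peroxide-induced death in the single-dose screen, raw or plate-pattern-corrected value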;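 further: 0% = DMSO wells with peroxide and 100% = DMSO wells without peroxide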
Rh123 counter: fluorescence retest of MPTP screen hits in isolated mitochondria, single concentration. 5,000 tested, 78% active. membrane potential, Rhodamine 123 fluorescence. AID 624504, 2012. shares compounds with MPTP inh. inhibition, % at 10 µM; in the data active means inhibition above about 22%;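 further: 0% = DMSO vehicle and 100% = positive control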
MPTP swell DR: mitochondrial permeability transition pore inhibitors, dose response, biochemical, absorbance, uHTS hits; shares compounds with MPTP inh; isolated mitochondria swelling; IC50, µM; 780 tested, 58% active; in the data active means IC50 below about 20 µM
MPTP cs DR: fluorescent counter-screen in isolated mitochondria, dose response, counter-screen for MPTP inhibitor project, biochemical, fluorescence, uHTS hits; isolated mitochondria counterscreen, fluorescence read-out; 780 tested, 49% active; AID 651564, 2012; IC50, µM; shares compounds with MPTP inh; in the data active means IC50 below about 80 µM
Active calls of the source: *; i = inactive; / = no result given.

SMILES	FAS TE block	MPTP inh	SUMO Mot1 rescue	aDG glyco up	CR mimetic SO	Cardio protect	Rh123 counter	others
O=C1NCCN(Cc2ccoc2)C1CC(=O)N(Cc1ccccc1)CC1CCC1 (stereo not given)	-2	2	-8	0	83	7	/
O=C(COC(=O)CNS(=O)(=O)/C=C/c1ccccc1)Nc1cc(S(=O)(=O)N2CCCCC2)ccc1Cl	-4	70*	14	0	92	-16	14	MPTP swell DR=i;MPTP cs DR=11*
Cc1cccc[n+]1CC(=O)Nc1ccccc1	-5	1	-20	0	94	3	/
Cc1nc2ccccc2n1Cc1ccc(Br)cc1	4	93*	-21	2	88	-17	96*
Cc1ccc(NC(=S)NNc2ccc(C(=O)O)cc2[N+](=O)[O-])cc1C	-5	54*	411	0	99	-1	64*
CC(C)C[C@H](N)C(=O)N1CCC(C(=O)N[C@H](C(=O)NCc2ccc(F)cc2)C(C)C)CC1	-3	0	370	0	126	2	/
CN(CCC#N)C(=O)COC(=O)c1ccc(Cl)c(S(=O)(=O)N(C)c2ccccc2)c1	-6	1	-5	0	93	4	/
Cc1cc(O)c2c(c1O)C(=O)[C@]13C(=C2O)C(=O)[C@@H]2[C@@H](O)[C@H]1[C@@H]1[C@H](O)[C@H]3C(=O)C3=C(O)c4c(O)cc(C)c(O)c4C(=O)[C@]312	10	104*	/	1	115	-9	-34
Oc1ccc(Cl)cc1-c1cc(-c2ccccc2Cl)[nH]n1	-8	61*	12	0	110	-20	67*
CSCCC(NC(=O)c1ccc(Cl)cc1)C(=O)OCC(=O)Nc1ccc(C#N)cc1 (stereo not given)	1	50*	7	0	113	0	44*
FC(F)Oc1ccc(NC(=S)NCc2ccccc2)cc1	-5	79*	133	0	100	-3	81*
FC(F)(F)c1cc(CCN2CCNC[C@@H]2Cc2ccccc2)cc(C(F)(F)F)c1	-7	92*	2	2	104	-12	-22
CCOC(=O)[C@]12CCCC=C1N(Cc1ccc(Cl)cc1Cl)C(=O)[C@H](CC(=O)N1CCSCC1)C2	-1	0	/	0	/	/	/
CS(=O)(=O)Nc1ccccc1C(=O)Nc1cccc(Cl)c1	-4	28	-4	0	93	-16	/
O=C(Nc1ccccc1)Nc1ccc(S(=O)(=O)N2CCCCC2)cc1	10	99*	-19	1	95	-17	89*
CCC(C(=O)NC(C)(C)C)n1c(-c2ccc3c(c2)OCO3)nc2ccccc21 (stereo not given)	/	3	/	0	/	/	/
Nc1ncnc2c1ncn2[C@@H]1O[C@H](CNC(=O)[C@H](N)Cc2cscn2)[C@@H](O)[C@H]1O	-13	-1	/	0	105	-5	/
Cc1cccc(-c2nc(CS(=O)CC(=O)NC3CCCC(C)C3C)c(C)o2)c1 (stereo not given)	7	2	9	1	143	10	/
Cc1ccc(C)c(-c2nnc(NC(=O)CCS(=O)(=O)c3ccc(F)cc3)o2)c1	-3	-1	-6	0	105	25	/
O=C1NC(c2cc(Cl)cc([N+](=O)[O-])c2O)Nc2ccccc21 (stereo not given)	3	88*	6	0	129	-11	10	MPTP swell DR=i;MPTP cs DR=11*
Cc1ccccc1OCCSCc1nc2ccccc2[nH]1	7	79*	18	1	88	-13	67*
COc1cc([C@@H]2Oc3cc(C4Oc5cc(O)cc(O)c5C(=O)[C@H]4O)ccc3O[C@H]2CO)ccc1O (stereo not given in full)	4	0	-7	0	104	15	/
O=[N+]([O-])c1cc(C(F)(F)F)ccc1NCCCCNS(=O)(=O)c1ccc2ccccc2c1	29	91*	12	0	94	-16	79*

Screening results deposited in PubChem BioAssay by several laboratories.
